In PubChem BioAssay (NCI) one finds growth data, which are given here for 16 compounds.

The panel holds about 83,000 compounds, 20% with a hit somewhere; the sample as a whole holds those more often.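 The endpoint reported here, percent growth, reads 100 for growth as untreated, 0 for no net growth and -100 for all cells dead.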 Values without a mark were called inactive. Activity calls are given as the source filed them. Rule for the calls: active = growth percent below 10; inactive = the rest.

What all share (assay): NCI-60 one-dose screen, 48 h (100 = growth as untreated, 0 = no growth, -100 = all killed)
Experiment [1] deals with NCI-H23 lung. Conditions: 10 µM unless noted.
Experiment [2] deals with NCI-H322M lung. The conditions noted are these: 10 µM unless noted.
For experiment [3], the system named is HOP-62 NSCLC. The conditions noted are these: 10 µM unless noted.
For experiment [4], the system named is NCI-H460 lung. Conditions: 10 µM unless noted.
Experiment [5] deals with HOP-92 NSCLC. The conditions noted are these: 10 µM unless noted.
Experiment [6] deals with A549/ATCC NSCLC. The conditions noted are these: 10 µM unless noted.
The subject of experiment [7] is 786-0 renal. The conditions noted are these: 10 µM unless noted.
Experiment [8] relates to COLO 205 colon. Conditions: 10 µM unless noted.
Experiment [9] relates to NCI-H522 lung. The conditions noted are these: 10 µM.

For `O=C1NC(=O)C(CSc2ccccc2)(c2ccccc2)N1` (stereo not given), the growth in experiment [1] was 97.7%; in experiment [2], 86.5%; in experiment [3] it was 97.3%; in experiment [4], 118%; in [5], 90.8%; in [6] it was 92.4%. Moreover, the results for the growth in experiment [7] and in experiment [8] were 103% and 98%, respectively.

Take `CC(=O)Nc1ccc(Sc2ccc([N+](=O)[O-])o2)cc1`: the growth in experiment [1] is 39.9%; in experiment [2] it was 98.3%; in experiment [3], 68.4%; in experiment [4], 46.9%; in experiment [5], 40.2%; in [6] it was 65.1%. The growth was 50.7% in [7] and -67.3% (active) in experiment [8].

For the compound `COc1ccccc1-n1c(SCc2cc(OC)c(OC)c(OC)c2)nc2ccc(Cl)cc2c1=O`, the growth was 36.1% in [1]; 55.1% in experiment [2]; 51.8% in [3]; 10.8% in [4]; 42.9% in experiment [5]; 31.1% in experiment [6]. The results for the growth in experiment [7] and in experiment [8] were 51.1% and 28%, respectively.

As to `Cc1c(C(=O)Nc2nc(-c3ccccc3)cs2)nnn1-c1ccccc1Br`, the growth in experiment [1] was 28.7% [50 µM]; in experiment [2], 79.5% [50 µM]; in experiment [3], 94.7% [50 µM]; in experiment [4], 45.2% [50 µM]; in [5] it was 57.4% [50 µM]; in [6], 30.9% [50 µM]. Moreover, the values for the growth in experiment [7] and in experiment [8] were 66.7% [50 µM] and 42.3% [50 µM], respectively.

For `CCCCCCCC/C=C\CCCCCCCCOc1cccc(CC(=O)NCC[N+]2(C)CCCCC2)c1`, the growth in experiment [1] is 71.9%; in experiment [2], 92.3%; in [3], 67%; in experiment [4], 40.1%; in experiment [9], 63%; in experiment [6], 82.3%. Besides, the growth in [7] was 90.4%.

In the case of `CC(=O)Nc1ccccc1-c1n[nH]c(=O)[nH]c1=O`, the growth in experiment [1] was 102%; in [2] it was 105%; in [3], 97.6%; in [4], 104%; in experiment [5], -10.8% (active); in [6], 116%. Moreover, the results for the growth in experiment [7] and in experiment [8] were 98.4% and 115%, respectively.

Turning to `COc1ccc(-n2c(SCc3cc(OC)c(OC)c(OC)c3)nc3ccc(C)cc3c2=O)c(OC)c1`, the growth is 17.8% in [1]; 28% in experiment [2]; 47.4% in experiment [3]; 4.59% (active) in [4]; 22.7% in [5]; 19% in experiment [6]. Moreover, the growth was 29.6% in experiment [7] and -4.21% (active) in experiment [8].

`COc1cc(C(=O)N(C(C)C)C2CCCCC2)cc(OC)c1OC`: the growth was 101% in experiment [1]; 108% in experiment [2]; 93.3% in experiment [3]; 107% in experiment [4]; 88.3% in [9]; 97.2% in experiment [6]. Further, the growth is 121% in experiment [7] and 105% in [8].

For the compound `Nc1nc(N)c(C=Nc2ccc(Br)cc2)c(Nc2ccc(Br)cc2)n1`, the growth is 97.9% in experiment [1]; 72.9% in experiment [2]; 98.9% in [3]; 95.9% in [4]; 86.4% in experiment [9]; 77.2% in experiment [6]. Moreover, the growth was 92.9% in experiment [7] and 117% in experiment [8].

Regarding `CC(C)(C)[Si](C)(C)OC1[C@@H](COC(=O)NC(=O)CCl)O[C@@H](n2cnc3c(N)ncnc32)[C@H]1O[Si](C)(C)C(C)(C)C` (stereo not given in full), the growth in experiment [1] is -45% (active); in experiment [2], 113%; in experiment [3], 81.9%; in experiment [4] it was 64.6%; in experiment [5] it was 12.7%; in [6], 62.6%. The growth in experiment [7] was 4.11% (active); in [8], 27.5%.

With `COc1ncnc2c1ncn2C/C(Br)=C(\Br)CCl`, the growth in [1] is 15.1%; in experiment [2] it was 78.9%; in experiment [3], 15.6%; in experiment [4] it was -40.7% (active); in [9], -72.1% (active); in [6], 9.47% (active). Also, the growth in experiment [7] was 7.78% (active); in experiment [8], -82.6% (active).

Take `CC(C)(C)[Si](C)(C)OC1[C@@H](O[Si](C)(C)C(C)(C)C)[C@@H](CNC(=O)NC(=O)C(F)(F)F)O[C@H]1n1cnc2c(NC(=O)Nc3ccccc3)ncnc21` (stereo not given in full): the growth in [1] was 86.4%; in experiment [2] it was 97.6%; in experiment [3] it was 93%; in [4], 36.1%; in [5] it was -11.4% (active); in [6] it was 51.4%. In addition, the growth in [7] is 83.1%; in [8], 91.9%.

Take `COc1cc(OCc2cccc(-c3ccc(C(O)c4nccs4)cc3)c2C)cc(OC)c1C=O` (stereo not given): the growth was 42.1% in experiment [1]; 92.1% in [2]; 47.9% in experiment [3]; 38.8% in [4]; 47.3% in experiment [9]; 40.2% in [6]. The growth in experiment [7] is 48.2%.

`CC(=O)c1cc(C)c(OC(=O)c2ccccc2)c(C)c1`: the growth is 89.8% in experiment [1]; 119% in [2]; 96.8% in [3]; 106% in experiment [4]; 96.1% in experiment [5]; 100% in experiment [7]. Further, the growth in experiment [8] was 93.9%.

As to `N#C/C(=C\c1ccc[nH]1)c1cc2ccccc2[nH]1`, the growth is 39.1% in [1]; 87.5% in experiment [2]; 85.1% in experiment [3]; 71.1% in [4]; 76.9% in [5]; 54.2% in experiment [6]. Besides, the growth in experiment [7] was 93.4%; in [8] it was 88.6%.

For `COc1cc2cc(Oc3ccc(NC(=O)Nc4ccc(Cl)c(C(F)(F)F)c4)cc3)c(C)nc2cc1OCCN1CCCCC1`, the growth is -80.4% (active) in [1]; 8.09% (active) in [2]; 85.6% in [3]; -82% (active) in experiment [4]; 37.4% in experiment [5]; -54.4% (active) in [6]. The growth is -89.3% (active) in [7] and -81.4% (active) in [8].
